In all, about 310,000 compounds went through this assay and about 14,000 (4.5%) showed an effect of 50% or more. The effect is printed as a negative number. Many of the other results were omitted from the sample, so strong results are more common in it than they were.
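Further: peak tail current of the secondary pulse compared with the same well before compound.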

In this test the target is human ether-à-go-go-related gene (hERG) potassium channel (human, UniProt Q12809). The test can be described thus: primary screen, population patch clamp on CHO cells stably expressing hERG; higher = less effect of the substance.
human ether-à-go-go-related gene (hERG) potassium channel, sequence (Q12809 whole entry, looked up): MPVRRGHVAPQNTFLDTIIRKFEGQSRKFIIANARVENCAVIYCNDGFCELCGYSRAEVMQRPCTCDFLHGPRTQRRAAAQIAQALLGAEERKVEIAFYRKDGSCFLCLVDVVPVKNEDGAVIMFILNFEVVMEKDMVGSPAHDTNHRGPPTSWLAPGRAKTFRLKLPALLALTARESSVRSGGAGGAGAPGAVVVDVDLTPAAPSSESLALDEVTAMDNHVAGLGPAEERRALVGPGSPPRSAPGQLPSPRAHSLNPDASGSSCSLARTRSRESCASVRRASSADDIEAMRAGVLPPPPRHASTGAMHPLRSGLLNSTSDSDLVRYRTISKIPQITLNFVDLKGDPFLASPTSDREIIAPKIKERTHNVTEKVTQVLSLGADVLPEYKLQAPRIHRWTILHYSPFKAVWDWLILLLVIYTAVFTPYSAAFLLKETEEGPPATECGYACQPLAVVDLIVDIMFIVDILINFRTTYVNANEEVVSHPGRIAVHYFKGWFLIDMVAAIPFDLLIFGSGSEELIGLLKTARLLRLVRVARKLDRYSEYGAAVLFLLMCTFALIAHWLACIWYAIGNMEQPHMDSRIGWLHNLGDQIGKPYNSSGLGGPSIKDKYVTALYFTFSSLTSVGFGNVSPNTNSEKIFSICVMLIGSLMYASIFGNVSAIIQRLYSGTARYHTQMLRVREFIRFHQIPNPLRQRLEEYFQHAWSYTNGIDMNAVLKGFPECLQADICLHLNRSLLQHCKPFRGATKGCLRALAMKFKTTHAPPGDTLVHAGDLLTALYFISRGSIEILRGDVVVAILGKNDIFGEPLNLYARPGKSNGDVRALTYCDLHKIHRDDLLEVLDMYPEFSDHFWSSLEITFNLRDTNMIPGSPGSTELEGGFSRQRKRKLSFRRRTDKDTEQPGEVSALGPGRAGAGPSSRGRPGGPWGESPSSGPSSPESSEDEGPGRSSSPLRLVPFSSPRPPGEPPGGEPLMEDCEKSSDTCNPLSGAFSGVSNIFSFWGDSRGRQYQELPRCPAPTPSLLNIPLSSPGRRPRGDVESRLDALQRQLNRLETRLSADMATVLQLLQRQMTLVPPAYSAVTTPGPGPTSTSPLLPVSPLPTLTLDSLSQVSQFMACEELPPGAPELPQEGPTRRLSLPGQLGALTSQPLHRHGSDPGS
Consider `Cl.O=C(COc1ccccc1Cc1ccccc1)NCCCN1CCOCC1`, for which the “hERG current change (%, negative = inhibition) at 10uM” value amounted to -32.1%.
On to `O=C(CC1C(=O)NCCN1CC1CCCCC1)NCc1ccc(F)cc1` (centres unmarked), for which the “hERG current change (%, negative = inhibition) at 10uM” value was -20.3%.
Take `COc1ccc(OCCn2cnc3ccccc32)cc1`: the “hERG current change (%, negative = inhibition) at 10uM” value worked out at 0.789%.
The value for `COc1ccc(S(=O)(=O)N/N=C/c2ccc(OCCN3CCOCC3)c(OC)c2)cc1` was 1.42%; that for `FC(F)(F)c1cccc(-c2nc3nc(Cl)c(Cl)nc3[nH]2)c1` was 30.4%.
Turning to `CCOc1ccc(NC(=S)NCCN2CCN(Cc3ccccc3)CC2)cc1`, the “hERG current change (%, negative = inhibition) at 10uM” value is -62.3%.
The value for `Cc1cc(NC(=S)N(CCN2CCCCC2)Cc2ccco2)ccc1Cl` was -55.3%; that for `COc1cc(OC)c2ccc(=O)oc2c1C(CC(=O)N1CCCC(C)C1)c1ccc2c(c1)OCO2` (centres unmarked) was 4.24%.
Under `COc1ccc(C(=O)Nc2ccc(Cl)cc2C(=O)NCCN2CCOCC2)cc1` stands -12.3%; under `CN(C)CCNC(=O)c1cccc(NS(=O)(=O)c2ccc(Cl)c(Cl)c2)c1`, 0.919%.
On to `COc1ccc2c(c1)c(C(O)CN1CCC(Cc3ccccc3)CC1)c(C)n2C` (centres unmarked), for which the “hERG current change (%, negative = inhibition) at 10uM” value is -71%.
The value for `COC(=O)Nc1ccc(S(=O)(=O)NCCCCCC(=O)O)cc1` was -1.56%; that for `Cc1noc(C)c1CSCC(=O)N(CCC(C)C)c1c(N)n(Cc2ccccc2)c(=O)[nH]c1=O` was 21.4%.
In the case of `CC(Oc1ccc(Br)cc1)C(=O)NNC(=O)CCN1CCN(c2ccccc2)CC1` (centres unmarked), the “hERG current change (%, negative = inhibition) at 10uM” value is given as -61.9%.
In the case of `COCCNc1oc(-c2cccs2)nc1S(=O)(=O)c1ccc(C)cc1`, the “hERG current change (%, negative = inhibition) at 10uM” value is listed as -26.4%.
The value for `C=CCn1c(SCC(=O)c2ccc(NS(=O)(=O)c3ccccc3)cc2)nnc1-c1cccs1` was -19.5%.
The value for `CC(C)(C)c1ccc(C(=O)N2CCN(CCNC(=O)C(=O)NCc3ccc(Cl)cc3)CC2)cc1` was -41.1%.
For the molecule `N#Cc1ccc(C23CC4(C2)[C@H](CN(Cc2ccc(C(F)(F)F)cc2)[C@@H]4c2ccccc2)C3c2ccccc2)cc1` (some centres unmarked), the “hERG current change (%, negative = inhibition) at 10uM” value worked out at 13.5%.
The value for `Cc1ccc2c(c1)c1nc3ccccc3nc1n2CCN1CCOCC1` was -62.8%; that for `O=C(CSc1nc2[nH]ncc2c(=O)n1-c1ccc(Cl)c(Cl)c1)NCc1ccccc1Cl` was -11.4%; that for `COc1ccccc1-n1nnnc1SCc1cc2c(cc1Br)OCO2` was -9.95%.
Turning to `O=[N+]([O-])c1ccc(Nc2nc(NCCO)nc(N3CCCC3)n2)cc1`, the “hERG current change (%, negative = inhibition) at 10uM” value was -58.3%.
Under `O=C(Cc1coc2cc3c(cc12)CCC3)NCC1(N2CCCCC2)CCCCC1` stands -76.9%.
Under `Cc1nn(-c2nnc(NC3CCCCC3)nn2)c(C)c1Br` stands 10.8%; under `CCN(C(=O)c1ccco1)c1nc(-c2ccc(OC)cc2)cs1`, 8.13%; under `N#CC[C@H](c1ccccc1)N1CCN(Cc2ccccc2)CCC1=O`, -1.88%.
Under `Cc1nc2ccc3nc(NC(=O)c4ccc5c(c4)OCCO5)sc3c2s1` stands 2.9%; under `CCCOc1cccc(C2C(C(=O)c3cc4ccccc4o3)=C(O)C(=O)N2c2cc(C)on2)c1` (centres unmarked), -7.72%.
Regarding `Cc1cc(=O)oc2cc(OCC(=O)Nc3ccc(CN4CCOCC4)cc3)ccc12`, the “hERG current change (%, negative = inhibition) at 10uM” value came out at 3.15%.
The value for `CN1CCc2c(n(CC(O)CN3CCN(CCO)CC3)c3ccccc23)C1=O.Cl` (centres unmarked) was 2.24%; that for `N#C/C(=C/c1ccc(N2CCCC2)c([N+](=O)[O-])c1)c1nc2ccccc2[nH]1` was -3.43%.
The value for `CC(C)c1nnc(NC(=O)c2cnccn2)s1` was 16.2%; that for `CCc1ccc(NC(=S)NCc2ccccc2)cc1` was 3.91%; that for `Cc1c(NC(=O)CSc2ncnc3ccccc23)c(=O)n(-c2ccccc2)n1C` was -38.8%.
As to `COc1ccc(OC)c(S(=O)(=O)NCc2ccccn2)c1`, the “hERG current change (%, negative = inhibition) at 10uM” value is 11.9%.
On to `Cc1cc(C(=O)Nn2c(-c3ccc(Br)cc3)nc3ccccc3c2=O)ccc1[N+](=O)[O-]`, for which the “hERG current change (%, negative = inhibition) at 10uM” value is given as 8.86%.
Under `Clc1ccc(C2CC(c3ccccc3)Nc3ncnn32)cc1` (centres unmarked) stands -64.4%.
Under `CC(C)C[C@@H](CSc1ccc(Br)cc1)N1CCN(CC(C)C)CCC1=O` stands -68.6%; under `Cc1cc(C)c(C)c(S(=O)(=O)N2CCC(C(=O)Nc3ccccc3N3CCOCC3)CC2)c1C`, -8.54%.
Under `CC(C)Sc1cc(N2CCCC2)nc(-c2ccccc2)n1` stands -5.24%; under `CCCc1ccc(OCC(O)CN2CCc3ccccc3C2)cc1.Cl` (centres unmarked), -71.5%.

For the origin of these results see publication PMC4336329 (PLoS ONE, 2015).
